An excerpt weighted towards active compounds, which were near 3.6% of everything screened.
LGR2 inh: Drosophila LGR2 receptor signaling inhibition. 380,000 compounds, 0.35% hits. HEK293 LGR2, CRE-luciferase, bursicon-stimulated, 4 h. inhibition, % at 9.99 µM;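 active means drop in luminescence signal, shown as inhibition above about 50% in the replicate tests, limit read from the data, passing the limit was not always enough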;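 further: agonist challenge used bursicon conditioned medium at about half maximal strength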
CF NFkB inh: cystic fibrosis NF-kB activation inhibition; KKLEB NF-kB-GFP reporter, PAF-induced, GFP fluorescence overnight; inhibition, % at 5 µM; 360,000 compounds, 0.86% hits; AID 588850;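 active means at least 50% inhibition at 5 µM, scaled per plate between neutral and stimulator controls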;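 further: PAF is a Pseudomonas aeruginosa culture filtrate used as stimulus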
Peg3 promoter: Peg3 promoter activity inhibition; HeLa PEG-Prom luciferase reporter, luminescence, overnight; inhibition, % at 20 µM; 360,000 compounds, 1.7% hits; AID 588405;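 active means inhibition of at least 50% at 20 µM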
HSP90 inh: inhibitors of HSP90 luciferase refolding in rabbit reticulocyte lysate; 290,000 compounds, 0.91% hits; AID 1789; inhibition, % at 5.6 µM; luciferase refolding luminescence, 3 h;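 active means inhibition above the screen-wide mean plus 3 SD, computed separately per campaign, cut at about 16% in these data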;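 further: inhibitors lower the luminescence because luciferase stays unfolded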
KKLEB cytotox: counter-screen for CF NF-kB inhibitors: cytotoxicity; KKLEB CF airway cells viability, ATPlite luminescence, overnight; active compounds read low; cells stimulated with P. aeruginosa culture filtrate; activity change (cytotoxicity), % at 5 µM; 360,000 compounds, 0.36% hits; AID 602141;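 active means corrected activity change at or below -50% at 5 µM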
Mdm2 MdmX PPI: disrupts the human Mdm2-MdmX interaction. O15151+Q00987. SaOS-2 split-luciferase Mdm2/MdmX complementation, luminescence. inhibition, % at 8 µM. 330,000 compounds, 3% hits. AID 485346;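 active means inhibition of at least 50% at 8 µM in the primary screen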
HSP90 confirm: confirmation of HSP90 inhibitors. shares compounds with HSP90 inh. rabbit reticulocyte lysate, luciferase refolding luminescence, 3 h. inhibition, % at 5.9 µM. 2,300 compounds, 64% hits. AID 1846; in the data active means inhibition above about 18%
FLuc counter-1: firefly luciferase inhibition, HSP90 counter-screen; inhibition, % at 5.9 µM; shares compounds with HSP90 inh; AID 1847; 2,300 compounds, 48% hits; purified native firefly luciferase, luminescence;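 active means inhibition above the mean inhibition of all tested sample wells plus 3 SD, cut at about 10% in these data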
Mdm2 MdmX conf: confirmation of human Mdm2/MdmX interaction inhibitors | shares compounds with Mdm2 MdmX PPI | Mdm2-MdmX binding, luminescent assay | inhibition, % at 8 µM | 10,000 compounds, 55% hits; in the data active means inhibition above about 40%
FLuc counter-2: inhibits full-length luciferase, flagging false Mdm2/MdmX hits; shares compounds with Mdm2 MdmX PPI; SaOS-2 full-length luciferase counterscreen, luminescence; inhibition, % at 8 µM; 6,200 compounds, 77% hits; AID 504607;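 active means mean inhibition at 8 µM reaching about 37%, which flags the compound as non-specific, limit read from the data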;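 further: p53-null SaOS-2 cells with luciferase driven by a doxycycline-inducible promoter; compound on cells about two nights before reading with doxycycline added after day one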
Each line names hits and unclear results; the compound was inactive in the other large screens (follow-up assays come after a bar, where shown).

Cc1cc(C(=O)Nc2cccc3c2O[C@@H](CN(C)S(=O)(=O)c2ccc(F)cc2)[C@H](C)CN([C@@H](C)CO)C3=O)n(C)n1	none (no result: CF NFkB inh, Peg3 promoter, HSP90 inh, KKLEB cytotox, Mdm2 MdmX PPI)
COc1cccc(C2NC(=S)NC3=C2CCc2ccccc23)c1 (configuration not stated)	none
COc1cc(/C=C2\CC(C(C)(C)C)C/C(=C\c3cc(OC)c(OC)c(OC)c3)C2=O)cc(OC)c1OC (configuration not stated)	Peg3 promoter 104, HSP90 inh 19, Mdm2 MdmX PPI 97 | HSP90 confirm 20 | FLuc counter-1 inactive | Mdm2 MdmX conf 99 | FLuc counter-2 55
CC1(C)Cc2ccccc2C2=NNC(=O)C2=N1	CF NFkB inh 75, HSP90 inh 17, Mdm2 MdmX PPI 86 | HSP90 confirm 34 | FLuc counter-1 inactive | Mdm2 MdmX conf 65 | FLuc counter-2 inactive
COc1ccc(C(=O)Nc2nc3ccccc3[nH]2)cc1	LGR2 inh 90, HSP90 inh 74, Mdm2 MdmX PPI 56 | HSP90 confirm 86 | FLuc counter-1 80 | Mdm2 MdmX conf inactive | FLuc counter-2 83
C[C@H]1CCCCO[C@@H](CN(C)S(=O)(=O)c2ccccc2)[C@@H](C)CN([C@@H](C)CO)C(=O)c2cc(NS(C)(=O)=O)ccc2O1	none (no result: CF NFkB inh, Peg3 promoter, HSP90 inh, KKLEB cytotox, Mdm2 MdmX PPI)
CCC(=O)N1CC[C@@H]2[C@H](CO)Nc3ccc(C#Cc4ccccc4F)cc3[C@@H]21	none (no result: CF NFkB inh, Peg3 promoter, HSP90 inh, KKLEB cytotox, Mdm2 MdmX PPI)
N#Cc1cc2cc3c(cc2nc1SCC(=O)N1CCOCC1)OCCO3	HSP90 inh 20.8, Mdm2 MdmX PPI 83.6 | HSP90 confirm 16.6 | FLuc counter-1 inactive | Mdm2 MdmX conf 87.5 | FLuc counter-2 80.6
O=C(N/N=C/c1cc(Br)c(O)c(Br)c1O)c1cccnc1	none
Cc1nonc1NC(=O)CSc1nc(C2CCCCC2)nc2ccccc12	none (no result: LGR2 inh)
Cc1cc(/C=N/Nc2nc(N)ncc2[N+](=O)[O-])c(C)n1-c1ccccc1F	HSP90 inh 77.8, Mdm2 MdmX PPI 73.7 (no result: LGR2 inh, CF NFkB inh, Peg3 promoter, KKLEB cytotox) | HSP90 confirm 93.8 | FLuc counter-1 88.9 | Mdm2 MdmX conf 84.2 | FLuc counter-2 49.6
CCOC(=O)c1cn2nc(Oc3ccc(C)cc3)ccc2n1	none
CC(=O)N(/N=C1\Sc2ccccc2C1=O)c1ccc(C)cc1C	HSP90 inh 41, Mdm2 MdmX PPI 65 (no result: LGR2 inh) | HSP90 confirm 79 | FLuc counter-1 58 | Mdm2 MdmX conf 76 | FLuc counter-2 107
CCn1c(C)nc2cc(-c3nc4n(n3)Cc3ccccc3-4)ccc21	Peg3 promoter 114, HSP90 inh 88, KKLEB cytotox -88, Mdm2 MdmX PPI 92 (no result: LGR2 inh) | HSP90 confirm 97 | FLuc counter-1 92 | Mdm2 MdmX conf 99 | FLuc counter-2 51
Cn1nc(-c2ccc(Cl)cc2)nc2c(=O)n(C)c(=O)nc1-2	HSP90 inh 95, Mdm2 MdmX PPI 83 (no result: LGR2 inh, CF NFkB inh, Peg3 promoter, KKLEB cytotox) | HSP90 confirm 97 | FLuc counter-1 90 | Mdm2 MdmX conf 80 | FLuc counter-2 inactive
Cc1cnc(NC(=O)COc2ccccc2Cl)s1	LGR2 inh 91, HSP90 inh 58, Mdm2 MdmX PPI 53 | HSP90 confirm 79 | FLuc counter-1 78 | Mdm2 MdmX conf inactive
COc1ccc(-n2ncc3c(N4CCCCC4)ncnc32)cc1	Peg3 promoter 81, HSP90 inh 67, KKLEB cytotox -82, Mdm2 MdmX PPI 87 (no result: LGR2 inh) | HSP90 confirm 90 | FLuc counter-1 86 | Mdm2 MdmX conf 86 | FLuc counter-2 73
O=C(CC(Nc1ccc(Cl)cc1Cl)C(=O)O)c1ccccc1 (configuration not stated)	HSP90 inh 24.7, Mdm2 MdmX PPI 71.4 | HSP90 confirm 75.8 | FLuc counter-1 74.0 | Mdm2 MdmX conf 79.5 | FLuc counter-2 63.4
CC1=CC(C)(C)Nc2ccc(OC(=O)c3ccco3)cc21	HSP90 inh 17, Mdm2 MdmX PPI 72 | HSP90 confirm 32 | FLuc counter-1 inactive | Mdm2 MdmX conf inactive
COc1ccc(-c2cc3c(=O)n(CC(=O)NCCCN4CCC(Cc5ccccc5)CC4)ncn3n2)cc1	Peg3 promoter 96.0, HSP90 inh 55.3, KKLEB cytotox -61.9, Mdm2 MdmX PPI 87.1 | HSP90 confirm 59.5 | FLuc counter-1 inactive | Mdm2 MdmX conf inactive | FLuc counter-2 67.6
Cc1cccc(C)c1-n1c(C)cc(/C=N\Nc2ccc([N+](=O)[O-])cn2)c1C	none (no result: LGR2 inh)
Clc1ccc(-n2ncc3c(N4CCCCCC4)ncnc32)cc1	LGR2 inh 96, HSP90 inh 63, KKLEB cytotox -52, Mdm2 MdmX PPI 91 | HSP90 confirm 83 | FLuc counter-1 86 | Mdm2 MdmX conf 88 | FLuc counter-2 98
CC(C)(C)c1ccc(-c2noc(CCC(=O)Nc3cccnc3)n2)cc1	HSP90 inh 45.0, Mdm2 MdmX PPI 54.8 | HSP90 confirm inactive | FLuc counter-1 inactive | Mdm2 MdmX conf 53.0 | FLuc counter-2 inactive
CCN1C(=NCCCCO)N[C@@H](c2cccc(F)c2)C(C(=O)OC)=C1C	none
C=CCn1c(C)cc(C(=O)CN2NS(=O)(=O)c3ccccc3C2=O)c1C	HSP90 inh 34.7, Mdm2 MdmX PPI 63.8 | HSP90 confirm 35.5 | FLuc counter-1 12.3 | Mdm2 MdmX conf inactive
CN1CCN(C(=O)C[C@H]2CC[C@H]3[C@@H](COC[C@@H](O)CN3Cc3ccc(Oc4ccccc4)cc3)O2)CC1	none (no result: CF NFkB inh, Peg3 promoter, HSP90 inh, KKLEB cytotox, Mdm2 MdmX PPI)
C[C@@H]1CN([C@H](C)CO)C(=O)c2cc(NC(=O)Cn3cnnn3)ccc2O[C@H]1CN(C)C	none (no result: CF NFkB inh, Peg3 promoter, HSP90 inh, KKLEB cytotox, Mdm2 MdmX PPI)
CC(=O)Nc1ccc(NC2=CC(=O)c3ccccc3C2=O)cc1	none
O=C1CC(c2ccc3c(c2)OCCO3)Oc2ccc([N+](=O)[O-])cc21 (configuration not stated)	HSP90 inh 55, Mdm2 MdmX PPI 72 | HSP90 confirm 66 | FLuc counter-1 64 | Mdm2 MdmX conf 72 | FLuc counter-2 144
CC1CCc2nc(NC(=O)C3COc4ccccc4O3)sc2C1 (configuration not stated)	HSP90 inh 57, Mdm2 MdmX PPI 52 (no result: LGR2 inh) | HSP90 confirm 72 | FLuc counter-1 66 | Mdm2 MdmX conf 77 | FLuc counter-2 active
COc1cc(CNc2ccc(O)cc2)cc(Br)c1OCc1ccccc1	none
COc1ccc(CN(C)C[C@@H]2Oc3ccc(NC(=O)c4ccncc4)cc3CC(=O)N([C@@H](C)CO)C[C@@H]2C)cc1	none (no result: CF NFkB inh, Peg3 promoter, HSP90 inh, KKLEB cytotox, Mdm2 MdmX PPI)

Assay outcomes (PubChem BioAssay)
